According to ChEMBL document CHEMBL4513216, “Probing the Open Global Health Chemical Diversity Library for Multistage-Active Starting Points for Next-Generation Antimalarials” (ACS Infect Dis, 2020):
Hit rate of the full screen: of about 65,000 compounds, about 2,100 (3.2%) showed an effect of 50% or more. The median lay at about -52%. This is one part of a sample in which strong results are shown more often than they occur.

What follows are compounds tested on Plasmodium falciparum (assay: Screen against P. falciparum Asexual Blood Stage (ABS), at 5uM). Conditions: tested at 5 uM.
Assay type: functional, Dd2
CCN1CCN(C(=O)Cc2ccc(S(=O)(=O)C(F)F)cc2)CC1 gave an INHIBITION of -124%. Compound Cc1noc([C@H]2C[C@H]3OCC[C@H]3N(Cc3ccncc3)C2)n1 has an INHIBITION of -164%. O=C(Nc1cccnc1)[C@H]1C[C@@H]2CCN(Cc3nccs3)C[C@@H]2O1 was tested, and the INHIBITION was -177%. O=C(NCc1ccccn1)[C@]12COC[C@H]1CN(Cc1ccsc1)C2 showed an INHIBITION of -42.4%. Compound OCCN1CCOC2(CCCN(c3ncc(F)cn3)C2)C1 (configuration not stated) has an INHIBITION of 11%. Compound CN1CCCC(c2cncc(-c3cccc(C(F)(F)F)c3)n2)C1 (configuration not stated) has an INHIBITION of 77.3%. O=C(Cc1cccs1)N1C[C@@H]2OCCN(CC3CCCO3)[C@@H]2C1 (some centres not stated) was tested, and the INHIBITION was -87.1%. CCCNc1cc(-c2c[nH]nc2C2CCN(C(=O)C3CCC3)C2)ccn1 (configuration not stated) was tested, and the INHIBITION was 92.5%. For c1ccc(-c2nnc(CNC3CCCN(c4cccnn4)C3)o2)cc1 (configuration not stated), the INHIBITION was 75.8%. Work on O=C1N(Cc2ccncc2)CCC12CCCNC2 (configuration not stated) yielded an INHIBITION of -59.6%. For CC(C)(O)CNc1ccc(C#N)c(C(F)(F)F)c1, the INHIBITION was -74.3%. With CN1CCC2(Cc3ccccc3NC2=O)C1 (configuration not stated) the INHIBITION was 8.23%. Compound O=C(Cc1ccc(CO)cc1)N1CCN(CC2CC2)[C@@H]2CS(=O)(=O)C[C@@H]21 has an INHIBITION of -55.1%. CC1=N[C@@]2(CC[C@@H]3CN(CC(C)C)C[C@@H]32)C(=O)N1 gave an INHIBITION of -40.1%. Compound COCCn1ccnc1CN(Cc1ccccn1)Cc1sccc1C has an INHIBITION of 92.9%. With Cc1noc(C)c1CN1CCO[C@H]2CN(Cc3cnn(C)c3)C[C@H]21 the INHIBITION was 13.9%. CC(C)(C)CNCC1(O)CCCN(Cc2ccccc2F)C1=O (configuration not stated) showed an INHIBITION of 84.5%. COc1ccc(C2SCC(=O)Nc3ccsc32)cc1 (configuration not stated) gave an INHIBITION of -71.1%. For c1cncc(CN2CCC3(COCCN(C4CCOCC4)C3)C2)c1 (configuration not stated), the INHIBITION was -42%. Work on CC(=O)c1cn(CC(=O)N2CCC3(CC2)OCCO3)c2ccccc12 yielded an INHIBITION of -61.4%. In the case of Cc1ccnc(NCCNC(=O)C2CC3(CCNCC3)CN2C)c1 (configuration not stated), the INHIBITION is reported as -81.4%. Work on N#CC1(C(=O)NCC2CCC3(CCNCC3)O2)CC1 (configuration not stated) yielded an INHIBITION of 22.6%. Work on Cn1cc(CN2CC[C@H]3CO[C@H](CNc4ncccn4)[C@H]3C2)cn1 yielded an INHIBITION of -108%. In the case of CCN1CCN(C[C@@H]2CN(c3ncc(Cl)cc3F)C[C@@H]2CO)CC1, the INHIBITION is reported as 92.2%. Work on CC(N)C(=O)N1CCC(Oc2cccc(C(F)(F)F)c2)CC1 (configuration not stated) yielded an INHIBITION of 76.6%. CN1CCc2nc3c(c(N)c2C1)CCCN3C gave an INHIBITION of -7.55%. CC(C)C(NC(=O)c1ccccc1)C(=O)N1CCC2(CC1)OCCO2 (configuration not stated) was tested, and the INHIBITION was -37.3%. In the case of c1cnc(NC[C@@H]2CCC[C@@H]3CN(Cc4cccnc4)C[C@@H]32)nc1, the INHIBITION is reported as 42.2%. For O=C1CO[C@@H]2CN(Cc3ccsc3)C[C@H]2N1Cc1ccncc1, the INHIBITION was -56.6%. For Cc1ccc(CN2CC[C@H]3[C@H]2CC(=O)N3c2cccnc2)o1, the INHIBITION was -38.1%. CN1C(=O)C2(CCN(CCO)C2)c2ccccc21 (configuration not stated) gave an INHIBITION of -143%. In the case of O=C(Cn1ccc2c(Cl)cccc21)N1CCC2(CC1)OCCO2, the INHIBITION is reported as -85.8%. In the case of CCC/C=C/c1ccc(CN2CCN(C)CC2)cn1, the INHIBITION is reported as 0.24%. CS(=O)(=O)NCc1cncc2c1CCN(CC1CCOC1)C2 (configuration not stated) gave an INHIBITION of -80.3%. Work on CCCN1CCN(C(=O)c2cncnc2C)[C@H]2CS(=O)(=O)C[C@H]21 yielded an INHIBITION of -87.7%. Compound O=C(c1ccnnc1)N1CCN2C[C@H](Oc3cccnc3)C[C@H]2C1 has an INHIBITION of 5.43%. Work on Cc1ccccc1CC(=O)N1CCN(C2CCOC2=O)CC1 (configuration not stated) yielded an INHIBITION of -126%. Compound O=C(Nc1cccnc1)[C@H]1COC[C@H]2CN(C3CCCC3)C[C@H]21 has an INHIBITION of 12.5%. Cc1noc(C)c1CN1CCCC2(CCN(CC3CCCC3)C2)C1 (configuration not stated) was tested, and the INHIBITION was 83.1%. COC(=O)c1ccc(C2SCC(=O)Nc3ccsc32)cc1 (configuration not stated) gave an INHIBITION of -80.9%. Compound COCCN1CCN(Cc2ccncc2)[C@H]2CS(=O)(=O)C[C@H]21 has an INHIBITION of -111%. Compound CN1CCN2C(=O)N(C3CCOCC3)C[C@H]2C1 has an INHIBITION of -99.7%. CNCC[C@H]1CC(C)(C)Oc2ccc(OCC3CC3)cc21 was tested, and the INHIBITION was 76.1%. In the case of CCCc1nc(N(C)CCN2CCCCCC2)c2cnn(C)c2n1, the INHIBITION is reported as 92.9%. With CCc1ccccc1OCCN(C)C(=O)CN1CCCC1 the INHIBITION was 75.4%. COc1ccccc1C1SCC(=O)Nc2n[nH]cc21 (configuration not stated) showed an INHIBITION of -117%. For CCN(C(C)c1cccc(O)c1)S(=O)(=O)c1cccnc1 (configuration not stated), the INHIBITION was 76.6%. With CN(Cc1cccc(F)c1)C(=O)CS(=O)(=O)Cc1c(Cl)cccc1Cl the INHIBITION was 82.7%. CN1CCO[C@H]2CN(C(=O)c3ccoc3)C[C@H]21 gave an INHIBITION of -144%. For c1cncc(COC[C@H]2CC[C@H]3[C@H](CCN3Cc3cccs3)O2)c1, the INHIBITION was -174%. CO[C@H]1COCCN(Cc2c[nH]c3ccccc23)C1 gave an INHIBITION of -48.4%. For c1ccc(CO[C@H]2CO[C@@]3(CCN(Cc4ccoc4)C3)C2)nc1, the INHIBITION was 14.1%. Compound CC(=O)C1(c2ccccc2)CCN(C(=O)CC2CNCCO2)CC1 (configuration not stated) has an INHIBITION of -44.7%. CN1C[C@@H]2COC[C@]2(C(=O)NCc2cccs2)C1 gave an INHIBITION of -12.4%. CN(C)C(=O)CN1CCN(C(=O)Cc2csc(-c3ncccn3)n2)CC1 showed an INHIBITION of 6.7%. COc1ccc(CC(=O)N2CCC[C@@H](N)[C@@H]2c2ccccc2F)cc1 showed an INHIBITION of 80.9%. With COc1ccc2c(c1)c(C(=O)Nc1nnn[nH]1)cn2C(C)C the INHIBITION was -11.6%. Compound O=C1CC2(CCN(Cc3ccncc3)C2)CN1c1cccc(F)c1 (configuration not stated) has an INHIBITION of -17.3%. Work on COCc1cncc2c1CCN(Cc1cnn(C)c1)C2 yielded an INHIBITION of -135%. COc1ccc2c(c1)c(C(=O)Nc1cc(C)n(C)n1)cn2C(C)C showed an INHIBITION of 9.46%. In the case of c1ccc(COC2C[C@@H]3CN(Cc4cccnc4)C[C@@H]3C2)cc1 (some centres not stated), the INHIBITION is reported as -9.68%. Compound O=C(COc1coc(CN2CCCC2)cc1=O)Nc1cc(Cl)ccc1Cl has an INHIBITION of 80.6%. With C=Cn1cc(CN2CCN(CC3(c4ccccc4)CC3)CC2)c(C)n1 the INHIBITION was 72.4%. For COc1cccc(C2SCC(=O)Nc3ccsc32)c1 (configuration not stated), the INHIBITION was -108%. O=C(c1ccco1)N1CCN2C[C@H](OCc3cccnc3)C[C@H]2C1 was tested, and the INHIBITION was -180%. Work on O=C(Nc1cccnc1)[C@H]1CN(C2CCCC2)C[C@H]2OCC[C@@H]12 yielded an INHIBITION of -39.7%. In the case of C[C@@H]1CN(C(=O)C2CCS(=O)(=O)CC2)CC[C@@]1(O)C1CCOCC1, the INHIBITION is reported as 71.2%. For NC(CC1CCCCC1)c1ccccc1 (configuration not stated), the INHIBITION was 55.4%. For c1cnc(NC[C@H]2OC[C@@H]3CCN(Cc4ccsc4)C[C@@H]32)nc1, the INHIBITION was -30.5%. With CN1CCN(c2ncc(CNCCCc3cccc(F)c3)cn2)CC1 the INHIBITION was 71.5%. With c1cc(CN2CCO[C@H]3[C@H](OCC4CCCC4)CC[C@@H]32)ccn1 the INHIBITION was -71.1%. C[C@H]1C[C@H]2CN(Cc3ccccn3)CC[C@@H]2O1 gave an INHIBITION of -8.95%. With CC1CCC2(CC1)NC(=O)c1cc(Br)ccc1-n1nnnc12 (configuration not stated) the INHIBITION was -65.8%. With Cc1ccc(CN2C[C@@H]3CN(c4ncc(F)cn4)C[C@@H]3C2)cc1 the INHIBITION was -37%. CN1C[C@H](NC(=O)c2cscn2)[C@@H]2OCCC[C@@H]21 showed an INHIBITION of -18.5%. For CC(C)Oc1ncnc2c1CCN(Cc1ccc(F)cc1)CC2, the INHIBITION was 70.8%. For CO[C@@H]1CN(Cc2scnc2C)[C@@H]2CCCO[C@@H]21, the INHIBITION was -39.6%. Work on c1cnc(N2CC[C@@H]3[C@@H]2CCN3Cc2cccs2)nc1 yielded an INHIBITION of -56.7%. O=C(COc1ccc(Cl)cc1Cl)N1CCCSCC1CN1CCOCC1 (configuration not stated) gave an INHIBITION of -30%. With CCC(O)CN1CCN(C(=O)Cc2cc(C)ccc2OC)CC1 (configuration not stated) the INHIBITION was -68.2%. CCS(=O)(=O)N1CCc2c(COCCN(C)C)cncc2C1 was tested, and the INHIBITION was -62.2%. In the case of CC(C)n1ccnc1C1CCCN(c2ccnc3ccccc23)C1 (configuration not stated), the INHIBITION is reported as 84%. Cc1ccc(CN2C[C@@H](OCc3ccccn3)[C@H]3COC[C@H]32)o1 gave an INHIBITION of -72.9%. COc1cccc(CC(C)NC(=O)NC(C)C)c1 (configuration not stated) showed an INHIBITION of -64.2%. COc1ncccc1CN1C[C@H]2CCN(c3ncccn3)C[C@H]2C1 was tested, and the INHIBITION was -39%. O=C(COc1ccc(F)cc1)N1CCCSCC1CN1CCOCC1 (configuration not stated) was tested, and the INHIBITION was -80.2%. With Cn1nc(CN2CCCCC(N)C2)c2c(Cl)cccc21 (configuration not stated) the INHIBITION was 66.2%. Work on c1cc(CN2CCCC23CCCN(Cc2ccoc2)C3)ccn1 (configuration not stated) yielded an INHIBITION of -105%. Cc1ccccc1SC1CCN(C(=O)C2[C@H]3CNC[C@@H]23)CC1 (some centres not stated) gave an INHIBITION of 73.3%. Work on COc1ncccc1CN1CC[C@H]2O[C@H](c3nnc(C)o3)CC[C@H]21 yielded an INHIBITION of -73.1%. Compound O=C1CC2(CCCNC2)C(=O)N1Cc1ccccc1 (configuration not stated) has an INHIBITION of -15.7%. Compound CC(C)(C)n1ncc2c1NC(=O)CSC2c1ccc2c(c1)OCO2 (configuration not stated) has an INHIBITION of -138%. COc1ccc2[nH]c(CNc3cc(C4CCNCC4)nc(C)n3)cc2c1 gave an INHIBITION of 84.1%. CCC(=O)NCC(=O)NCC1(c2c(F)cccc2F)CCCC1 was tested, and the INHIBITION was 73.7%. Cc1nc(Nc2ccc(Cl)cn2)sc1C(=O)NCCCN1CCCCC1 gave an INHIBITION of 81.4%. For C[C@@H]1CN(C2CCOC2)C[C@]12CCN(Cc1cccnc1)C2=O (some centres not stated), the INHIBITION was -45.9%. In the case of Cn1ccc(CN2CCCC23CCNCC3)n1, the INHIBITION is reported as -53.7%. With C[C@@H]1C[C@@H]2CCN(Cc3ccccn3)C[C@H]2O1 the INHIBITION was -25.2%. N#Cc1cccc(N2CCOC3(CNCCOC3)C2)n1 (configuration not stated) gave an INHIBITION of 17%. With O=C(Nc1ccc(Cl)cn1)C1CCCN(CCc2ccncc2)C1 (configuration not stated) the INHIBITION was 71.9%. In the case of CCC(O)CN1CCN(C(=O)Cc2cc(Cl)ccc2OC)CC1 (configuration not stated), the INHIBITION is reported as -17.7%. For Cn1ccnc1CN1CCCC(CCc2ccc(F)c(F)c2)C1 (configuration not stated), the INHIBITION was 74.5%.
